Where “and” joins values, the source holds several entries; their conditions need not be identical. Equal entries are not always repeated. Among all 5,500 compounds or so, about 2,000 (36%) were called active. Not shown: some 18% with an inconclusive outcome. Rule as the data show it: active = normalized growth mostly below about 0.91 (no sharp cut-off); inconclusive = no clear call, values can overlap the other calls; inactive = mostly above about 0.92. The list shows a part of the results.
Assay: chemical genetic growth profiling, strain panel (AID 1159580);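 also: tested at 20 µM; growth read once vehicle control cultures reached saturation at 30 °C; 1 = growth at the plate median or of vehicle wells; lower values mean less growth of the strain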
Details: S. cerevisiae deletion strains, growth OD

Measured: normalized growth

COc1cc(CNC(=O)CCCC/C=C/C(C)C)ccc1O
inactive: locus YAL013W, strain DEP1, active compounds read low 1.01 | locus YAL021C, strain ccr4, active compounds read low 0.971 | locus YAL026C, strain drs2, active compounds read low 0.994 | locus YAL030W, strain snc1, active compounds read low 0.987 | locus YBL061C, strain skt5, active compounds read low 0.99 | locus YBR009C, strain hhf1, active compounds read low 0.951 | locus YBR021W, strain FUR4, active compounds read low 0.978 | locus YBR023C, strain chs3, active compounds read low 0.975 | locus YBR171W, strain sec66, active compounds read low 0.979 | locus YBR229C, strain ROT2, active compounds read low 0.994 | locus YBR231C, strain swc5, active compounds read low 0.981 | locus YBR279W, strain paf1, active compounds read low 0.983 | locus YCL011C, strain gbp2, active compounds read low 0.979 | locus YCL016C, strain dcc1, active compounds read low 0.989 | locus YCL029C, strain bik1, active compounds read low 0.988 | locus YCL069W, strain vba3, active compounds read low 0.992 | locus YCR088W, strain abp1, active compounds read low 0.964 | locus YDL005C, strain med2, active compounds read low 0.965 | locus YDL035C, strain GPR1, active compounds read low 0.972 | locus YDL040C, strain nat1, active compounds read low 0.997 | locus YDL074C, strain BRE1, active compounds read low 0.979 | locus YDL101C, strain DUN1, active compounds read low 1.01 | locus YDL134C, strain PPH21, active compounds read low 1 | locus YDL185W, strain tfp1, active compounds read low 0.986 | locus YDL192W, strain arf1, active compounds read low 0.989 | locus YDR001C, strain nth1, active compounds read low 0.997 | locus YDR069C, strain doa4, active compounds read low 0.981 | locus YDR101C, strain arx1, active compounds read low 0.969 | locus YDR137W, strain rgp1, active compounds read low 0.997 | locus YDR159W, strain sac3, active compounds read low 0.999 | locus YDR162C, strain NBP2, active compounds read low 1.04 | locus YDR195W, strain ref2 0.959 | locus YDR297W, strain sur2, active compounds read low 0.973 | locus YDR318W, strain mcm21, active compounds read low 1 | locus YDR334W, strain swr1, active compounds read low 0.998 | locus YDR335W, strain msn5, active compounds read low 0.968 | locus YDR388W, active compounds read low 0.99 | locus YDR392W, strain spt3, active compounds read low 0.956 | locus YDR502C, strain sam2, active compounds read low 0.961 | locus YEL003W, strain gim4, active compounds read low 0.984 | locus YEL037C, strain rad23, active compounds read low 0.99 | locus YEL061C, strain CIN8 (second series), active compounds read low 0.983 | locus YEL061C, strain CIN8, active compounds read low 1.01 | locus YER015W, strain faa2, active compounds read low 1 | locus YER016W, strain bim1, active compounds read low 1.01 | locus YER110C, active compounds read low 0.969 | locus YER111C, strain swi4, active compounds read low 0.991 | locus YER155C, strain BEM2 (second series), active compounds read low 0.953 | locus YER155C, strain BEM2, active compounds read low 0.994 | locus YER167W, strain BCK2, active compounds read low 1.01 | locus YFR010W, strain ubp6, active compounds read low 0.973 | locus YGL078C, strain dbp3, active compounds read low 0.974 | locus YGL086W, strain mad1, active compounds read low 0.996 | locus YGL167C, strain pmr1, active compounds read low 0.988 | locus YGL173C, strain kem1, active compounds read low 0.978 | locus YGL227W, strain vid30, active compounds read low 0.975 | locus YGL240W, strain doc1, active compounds read low 0.975 | locus YGL248W, strain PDE1, active compounds read low 1.02 | locus YGL253W, strain hxk2, active compounds read low 0.987 | locus YGR135W, strain pre9, active compounds read low 0.991 | locus YGR252W, strain gcn5, active compounds read low 0.898 | locus YHR013C, strain ard1, active compounds read low 0.999 | locus YHR027C, strain rpn1, active compounds read low 0.984 | locus YHR030C, strain SLT2, active compounds read low 1.02 and 0.997 | locus YHR079C, strain IRE1 (second series), active compounds read low 1 | locus YHR079C, strain IRE1, active compounds read low 0.989 | locus YHR094C, strain hxt1, active compounds read low 0.981 | locus YHR129C, strain ARP1, active compounds read low 1.02 | locus YHR142W, strain chs7, active compounds read low 0.998 | locus YHR200W, strain rpn10, active compounds read low 1.01 | locus YIL066C, strain RNR3, active compounds read low 1.01 | locus YIL073C, strain SPO22, active compounds read low 0.972 | locus YIL125W, strain kgd1, active compounds read low 0.993 | locus YIR030C, strain dcg1, active compounds read low 0.986 | locus YJL092W, strain hpr5, active compounds read low 0.99 | locus YJL095W, strain BCK1 (second series), active compounds read low 0.986 | locus YJL095W, strain BCK1, active compounds read low 1.05 and 0.999 | locus YJL115W, strain asf1, active compounds read low 0.979 | locus YJL129C, strain trk1, active compounds read low 0.955 | locus YJL134W, strain LCB3, active compounds read low 1.01 | locus YJL154C, strain vps35, active compounds read low 0.98 | locus YJL164C, strain tpk1, active compounds read low 0.994 | locus YJL166W, strain qcr8, active compounds read low 0.973 | locus YJL168C, strain set2, active compounds read low 0.981 | locus YJL187C, strain SWE1 (second series), active compounds read low 1.01 | locus YJL187C, strain SWE1, active compounds read low 0.994
